# Experimental data as given in ChEMBL document CHEMBL1961873, “Compounds: GSK PKIS; Assays: Nanosyn kinase panel” (2012).
# How the values were obtained:
# [1] = target: Platelet-derived growth factor receptor beta (Homo sapiens) (UniProt P09619); settings: at 1 µM;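 also: each value is a mean percent inhibition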
# [2] = target: Tyrosine-protein kinase FRK (Homo sapiens) (UniProt P42685); settings: at 0.1 µM
# [3] = target: Tyrosine-protein kinase FRK (Homo sapiens) (UniProt P42685); settings: at 1 µM
# [4] = target: Protein-tyrosine kinase 2-beta (Homo sapiens) (UniProt Q14289); settings: at 0.1 µM
# [5] = target: Protein-tyrosine kinase 2-beta (Homo sapiens) (UniProt Q14289); settings: at 1 µM
# [6] = target: Proto-oncogene tyrosine-protein kinase receptor Ret (Homo sapiens) (UniProt P07949); settings: at 0.1 µM
# [7] = target: Proto-oncogene tyrosine-protein kinase receptor Ret (Homo sapiens) (UniProt P07949); settings: at 1 µM
# [8] = test system: Proto-oncogene tyrosine-protein kinase receptor Ret (Homo sapiens), P07949 [V804L]; settings: at 0.1 µM
# [9] = test system: Proto-oncogene tyrosine-protein kinase receptor Ret (Homo sapiens), P07949 [V804L]; settings: at 1 µM
# [10] = test system: Proto-oncogene tyrosine-protein kinase receptor Ret (Homo sapiens), P07949 [Y791F]; settings: at 0.1 µM
# Chain of Proto-oncogene tyrosine-protein kinase receptor Ret (Homo sapiens), P07949 [Y791F] (P07949 whole entry Y791F): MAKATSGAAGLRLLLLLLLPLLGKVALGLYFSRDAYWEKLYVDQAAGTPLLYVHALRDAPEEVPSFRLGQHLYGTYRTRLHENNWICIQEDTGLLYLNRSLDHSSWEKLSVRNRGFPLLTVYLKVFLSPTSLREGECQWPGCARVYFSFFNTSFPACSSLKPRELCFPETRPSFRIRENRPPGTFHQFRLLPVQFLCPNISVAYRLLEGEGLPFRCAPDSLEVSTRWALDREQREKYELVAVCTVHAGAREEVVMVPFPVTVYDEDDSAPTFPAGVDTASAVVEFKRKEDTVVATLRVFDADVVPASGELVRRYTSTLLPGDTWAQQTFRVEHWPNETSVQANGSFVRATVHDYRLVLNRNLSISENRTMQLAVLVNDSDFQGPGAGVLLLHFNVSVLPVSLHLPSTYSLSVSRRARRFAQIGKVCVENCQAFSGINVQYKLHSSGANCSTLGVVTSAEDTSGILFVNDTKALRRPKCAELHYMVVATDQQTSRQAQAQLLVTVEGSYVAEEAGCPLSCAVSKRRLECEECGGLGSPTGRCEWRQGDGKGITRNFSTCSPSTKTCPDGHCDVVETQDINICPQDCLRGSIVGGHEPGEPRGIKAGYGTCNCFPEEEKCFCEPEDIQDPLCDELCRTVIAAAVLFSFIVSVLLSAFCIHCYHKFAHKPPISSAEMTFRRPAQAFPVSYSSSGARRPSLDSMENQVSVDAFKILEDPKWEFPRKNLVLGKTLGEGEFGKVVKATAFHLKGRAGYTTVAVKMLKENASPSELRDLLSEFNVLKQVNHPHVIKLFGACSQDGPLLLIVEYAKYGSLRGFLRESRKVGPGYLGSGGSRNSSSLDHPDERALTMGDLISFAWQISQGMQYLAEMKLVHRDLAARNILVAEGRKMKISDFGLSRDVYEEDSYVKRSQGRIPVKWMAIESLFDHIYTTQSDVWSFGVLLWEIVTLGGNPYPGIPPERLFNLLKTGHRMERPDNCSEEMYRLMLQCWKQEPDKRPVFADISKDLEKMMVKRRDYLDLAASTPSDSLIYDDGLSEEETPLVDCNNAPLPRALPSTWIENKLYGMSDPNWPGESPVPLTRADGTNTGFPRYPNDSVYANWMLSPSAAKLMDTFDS
# Chain of Proto-oncogene tyrosine-protein kinase receptor Ret (Homo sapiens) (P07949 whole entry): as the sequence (P07949 whole entry Y791F) above, with F791Y counted along it
# Chain of Tyrosine-protein kinase FRK (Homo sapiens) (P42685 whole entry): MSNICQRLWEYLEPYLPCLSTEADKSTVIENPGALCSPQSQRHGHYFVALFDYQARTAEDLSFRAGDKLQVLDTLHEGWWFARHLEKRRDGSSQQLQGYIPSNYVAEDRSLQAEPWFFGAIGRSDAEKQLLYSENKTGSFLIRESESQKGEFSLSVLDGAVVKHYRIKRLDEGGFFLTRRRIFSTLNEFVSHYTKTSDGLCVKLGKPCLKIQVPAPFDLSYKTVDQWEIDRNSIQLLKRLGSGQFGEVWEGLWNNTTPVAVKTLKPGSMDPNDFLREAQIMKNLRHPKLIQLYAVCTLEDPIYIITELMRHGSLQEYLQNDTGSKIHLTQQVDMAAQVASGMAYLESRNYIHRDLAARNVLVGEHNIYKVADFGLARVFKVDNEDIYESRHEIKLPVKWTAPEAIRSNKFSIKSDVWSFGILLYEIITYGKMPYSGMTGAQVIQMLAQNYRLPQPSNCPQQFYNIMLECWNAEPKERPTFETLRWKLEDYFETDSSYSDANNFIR
# Chain of Platelet-derived growth factor receptor beta (Homo sapiens) (P09619 whole entry): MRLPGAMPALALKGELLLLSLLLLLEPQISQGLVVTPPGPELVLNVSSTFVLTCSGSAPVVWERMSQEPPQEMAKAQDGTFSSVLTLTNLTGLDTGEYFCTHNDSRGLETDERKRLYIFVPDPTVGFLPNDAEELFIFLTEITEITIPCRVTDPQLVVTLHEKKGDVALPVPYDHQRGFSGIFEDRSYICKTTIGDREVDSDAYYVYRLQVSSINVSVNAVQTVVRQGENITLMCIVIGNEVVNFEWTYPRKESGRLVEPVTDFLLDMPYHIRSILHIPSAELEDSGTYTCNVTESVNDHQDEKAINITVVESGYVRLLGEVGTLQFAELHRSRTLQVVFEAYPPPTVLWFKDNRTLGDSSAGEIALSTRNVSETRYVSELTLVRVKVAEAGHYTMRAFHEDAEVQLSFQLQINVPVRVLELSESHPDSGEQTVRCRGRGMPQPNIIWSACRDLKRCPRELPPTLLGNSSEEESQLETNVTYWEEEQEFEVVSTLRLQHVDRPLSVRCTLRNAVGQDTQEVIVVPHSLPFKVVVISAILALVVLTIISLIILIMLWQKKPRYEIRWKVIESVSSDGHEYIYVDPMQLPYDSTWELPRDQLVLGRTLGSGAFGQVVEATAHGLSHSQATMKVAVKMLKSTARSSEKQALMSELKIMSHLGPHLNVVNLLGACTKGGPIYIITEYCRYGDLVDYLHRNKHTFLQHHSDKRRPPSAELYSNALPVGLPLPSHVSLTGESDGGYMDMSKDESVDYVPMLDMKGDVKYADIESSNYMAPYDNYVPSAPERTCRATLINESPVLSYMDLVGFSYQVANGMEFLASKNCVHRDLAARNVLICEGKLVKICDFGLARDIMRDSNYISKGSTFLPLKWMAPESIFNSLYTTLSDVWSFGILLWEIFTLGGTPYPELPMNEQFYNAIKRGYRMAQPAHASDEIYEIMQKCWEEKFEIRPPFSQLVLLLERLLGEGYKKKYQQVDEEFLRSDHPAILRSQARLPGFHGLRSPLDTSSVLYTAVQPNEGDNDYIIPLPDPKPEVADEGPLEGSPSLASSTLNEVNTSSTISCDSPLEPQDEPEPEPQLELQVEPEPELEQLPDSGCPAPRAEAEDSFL
# Chain of Protein-tyrosine kinase 2-beta (Homo sapiens) (Q14289 whole entry, looked up): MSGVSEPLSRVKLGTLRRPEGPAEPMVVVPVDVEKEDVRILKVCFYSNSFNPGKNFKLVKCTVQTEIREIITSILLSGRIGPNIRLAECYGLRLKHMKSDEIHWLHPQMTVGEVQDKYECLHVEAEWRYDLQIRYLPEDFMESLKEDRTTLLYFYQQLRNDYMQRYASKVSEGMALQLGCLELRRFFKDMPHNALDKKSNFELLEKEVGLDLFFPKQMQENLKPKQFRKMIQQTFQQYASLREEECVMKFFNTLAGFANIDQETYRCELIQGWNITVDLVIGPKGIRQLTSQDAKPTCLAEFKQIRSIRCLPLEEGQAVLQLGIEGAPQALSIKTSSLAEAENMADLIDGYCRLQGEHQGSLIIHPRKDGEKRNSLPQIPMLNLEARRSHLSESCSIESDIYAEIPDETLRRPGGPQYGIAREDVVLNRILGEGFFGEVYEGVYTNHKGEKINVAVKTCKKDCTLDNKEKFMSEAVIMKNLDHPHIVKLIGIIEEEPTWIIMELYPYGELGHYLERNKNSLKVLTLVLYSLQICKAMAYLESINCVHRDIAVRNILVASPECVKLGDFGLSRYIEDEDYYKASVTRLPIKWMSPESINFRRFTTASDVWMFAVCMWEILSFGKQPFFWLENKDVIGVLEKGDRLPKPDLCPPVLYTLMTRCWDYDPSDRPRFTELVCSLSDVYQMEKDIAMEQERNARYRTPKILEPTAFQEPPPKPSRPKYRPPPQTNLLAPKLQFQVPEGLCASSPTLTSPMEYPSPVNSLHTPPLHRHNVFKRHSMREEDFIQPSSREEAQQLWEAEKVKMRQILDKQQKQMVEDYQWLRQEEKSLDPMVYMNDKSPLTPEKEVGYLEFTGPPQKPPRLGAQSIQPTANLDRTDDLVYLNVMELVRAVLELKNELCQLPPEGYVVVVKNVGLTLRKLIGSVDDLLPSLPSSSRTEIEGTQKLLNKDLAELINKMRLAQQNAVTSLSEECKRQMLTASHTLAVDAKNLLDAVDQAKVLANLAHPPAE
# Chain of Proto-oncogene tyrosine-protein kinase receptor Ret (Homo sapiens), P07949 [V804L] (P07949 whole entry V804L): as the sequence (P07949 whole entry Y791F) above, with F791Y, V804L counted along it
Compound,inhibition [1],inhibition [2],inhibition [3],inhibition [4],inhibition [5],inhibition [6],inhibition [7],inhibition [8],inhibition [9],inhibition [10]
CCn1c(-c2nonc2N)nc2ccccc21,5.69%,0.05%,1.69%,4.43%,7.84%,1.65%,3.15%,2.56%,0.52%,4.13%
CCCN(CCS(C)(=O)=O)Cc1ccc(-c2ccc3ncnc(Nc4ccc(OCc5cccc(F)c5)c(Cl)c4)c3c2)o1,8.69%,0.49%,2.46%,3.28%,-1.09%,4.68%,7.59%,1.01%,5.01%,2.4%
NC(=O)c1sc(-n2cnc3ccc(C(F)(F)F)cc32)cc1OCc1ccccc1Br,7.98%,2.51%,2.35%,9.64%,12.8%,1.18%,4.33%,2.41%,3.36%,3.67%
Fc1ccc(-c2cc(-c3c[nH]nc3-c3ccccn3)ccn2)cc1,11.8%,2.82%,1.26%,7.36%,19.4%,5.13%,2.43%,2.33%,8.21%,3.92%
COc1ccc(CNC(=O)c2ccc(-c3cc(-c4nnc(C)o4)ccc3C)cc2)cc1,13%,0.66%,1.5%,-0.09%,5.83%,7.22%,7.69%,14%,15.8%,6.44%
CN(C)CCOc1ccc(-c2nc(-c3ccncc3)c(-c3ccc4c(c3)CC/C4=N\O)[nH]2)cc1,15.7%,2.18%,1.99%,5.76%,10.5%,5.96%,7.06%,3.07%,6.45%,2.28%
[O-][S+]1CCN(Cc2ccc(-c3ccc4ncnc(Nc5ccc(OCc6cccc(F)c6)c(Cl)c5)c4c3)o2)CC1,8%,4.01%,4.89%,4.76%,11.7%,3.9%,8.36%,7.71%,16.5%,6.06%
CC(C)(CO)CNC(=O)c1ccc2c(c1)/C(=N/Nc1ccc(S(N)(=O)=O)cc1)C(=O)N2,72.3%,-0.08%,-0.01%,-4.01%,18.8%,9.94%,49.1%,33.5%,72.5%,13.8%
N#Cc1c(NC(=O)CN2CCOCC2)sc2c1CCCC2,8.2%,2.9%,1.5%,9.37%,14.3%,4.27%,7.18%,1.54%,8.77%,5.41%
Fc1ccc(-c2nn3ccccc3c2-c2ccncc2)cc1,12.7%,0.42%,1.58%,3.99%,4.06%,1.59%,5.12%,0.36%,1.74%,4.32%
COC(=O)c1sc(-n2cnc3cc(OC)c(OC)cc32)cc1OCc1ccccc1C(F)(F)F,54.9%,2.68%,2.31%,11.6%,10.7%,24.8%,64.5%,9.09%,27.8%,25.1%
CNC(=O)c1cc(-c2ccc(F)cc2)cc(-c2ccc(S(=O)(=O)N3CCCC3)cc2)c1N,6.26%,2.42%,2.21%,2.65%,7.64%,2.88%,2.96%,2.49%,5.41%,3.21%
COc1cc2c(cc1Nc1nc(Nc3ccsc3C(N)=O)c3cc[nH]c3n1)N(C(=O)CN(C)C)CCC2(C)C,62.7%,2.92%,8.45%,88.3%,96.7%,8.13%,14.1%,12.9%,38.1%,8.97%
c1ccc(COc2ccc(Nc3ncnc4ccc(-c5ccco5)cc34)cc2)cc1,0.57%,-0.18%,0.89%,-2.12%,1.9%,1.71%,2.96%,1.93%,2.59%,1.88%
Cc1ccc(O)cc1Nc1ccnc2cc(-c3ccccn3)ccc12,87%,18.9%,68.2%,10.1%,17.6%,84.2%,89.8%,4.72%,3.44%,92.3%
CCn1c(-c2nonc2N)nc2cnc(Oc3cccc(NC(=O)c4ccc(N(C)C)cc4)c3)cc21,6.43%,1.12%,0.64%,1.13%,3.58%,3.06%,4.26%,3.42%,6.51%,3.78%
Cc1cccc(Nc2ncc(-c3ccccc3)o2)c1,37.2%,-0.04%,3.76%,-0.77%,4.02%,1.88%,7.33%,0.92%,4.53%,2.77%

Compound,inhibition [1],inhibition [2],inhibition [3],inhibition [4],inhibition [5],inhibition [6],inhibition [7],inhibition [8],inhibition [9],inhibition [10]
Nc1nc(-c2cccc(Cl)c2)c(-c2ccc3ncccc3n2)s1,15%,3.21%,3.32%,10.4%,14.5%,4.79%,5.99%,8.87%,14.1%,3.93%
CS(=O)(=O)CCNCc1coc(-c2ccc3ncnc(Nc4ccc(OCc5ccccc5)cc4)c3c2)c1,5.87%,1.08%,0.27%,3.8%,3.38%,3.04%,8.54%,3.88%,5.06%,6.2%
NS(=O)(=O)c1ccc(N/N=C2\C(=O)Nc3ccc4ncccc4c32)cc1,82.8%,0.32%,4.11%,6.43%,43.2%,37.3%,78.9%,57.7%,82.7%,45.3%
CC(=O)NCc1cccc(C#Cc2cncnc2Nc2ccc(OCc3cccc(F)c3)c(Cl)c2)c1,6.15%,1.61%,1.03%,3.96%,0.92%,3.99%,20.2%,2.58%,6.73%,1.6%
CC(C)COC(=O)c1ccc2c(c1)/C(=C/Nc1ccc(S(N)(=O)=O)cc1)C(=O)N2,86%,-0.58%,1.92%,2.4%,16.5%,34%,78%,54.5%,82.4%,25.2%
Fc1cccc(COc2ccc(Nc3ncnc4sc(-c5ccco5)cc34)cc2Cl)c1,15%,4.23%,3.25%,6.41%,5.02%,3.58%,5.02%,5.96%,11.1%,8.01%
COc1cccc(-c2c[nH]c3c(N/N=C/c4ccncc4)ncnc23)c1,81.1%,1.61%,3.28%,2.76%,9.78%,10.7%,37.9%,7.65%,30.7%,10.2%
CN1CCC(n2cnc(-c3ccc(F)cc3)c2-c2ccnc(Nc3ccccc3)n2)CC1,44.7%,0.85%,1.83%,4.25%,5.64%,6.59%,18.3%,4.17%,7.13%,7.03%
FC(F)(F)c1cccc(-c2nn3ncccc3c2-c2ccnc(Nc3ccc4c(c3)OCCO4)n2)c1,14.4%,0.89%,5.26%,-0.64%,13.1%,7.52%,31.8%,4.11%,2.86%,7.75%
O=S(=O)(CCNCc1ccc(-c2ccc3ncnc(Nc4ccc(OCc5cccc(F)c5)c(Cl)c4)c3c2)o1)c1ccccc1,12.2%,4.29%,3.5%,5.1%,12.9%,6.34%,3.04%,7.31%,9.24%,10.8%
COc1ccc(-c2cc(-c3c[nH]nc3-c3ccccn3)ccn2)cc1,31.9%,3.08%,2.92%,7.68%,13.9%,5.33%,5.9%,4.29%,5.73%,6.24%
COC(=O)Nc1nc2ccc(Oc3ccc(NC(=O)Nc4cccc(Cl)c4)cc3)cc2[nH]1,28.7%,0.45%,0.48%,0.45%,5.25%,52.1%,74.4%,23.8%,54.8%,45.5%
COc1cccc(-n2ncc3c(N/N=C/c4ccc(F)cc4)ncnc32)c1,45.3%,4.95%,1.58%,8.88%,13.6%,5.24%,14.9%,2.47%,7.65%,1.26%
Clc1ccc(-c2nn3ncccc3c2-c2ccnc(Nc3ccccc3)n2)cc1,39.4%,0.95%,3.48%,7.96%,14.7%,8.76%,42%,4.29%,4.92%,9.6%
CCc1nn2ncccc2c1-c1ccnc(NC2CC2)n1,13.8%,1.9%,1.77%,-3.19%,2.45%,3.64%,2.46%,3.6%,2.94%,5.5%
COc1ccc2[nH]c3c4[nH]c5ccc(OC)cc5c4c4c(c3c2c1)C(=O)NC4=O,85.1%,-0.26%,0.68%,29.5%,80.6%,40.5%,77.3%,71%,82.1%,44.8%
CCNC(=O)O[C@H]1CN[C@H](C#Cc2cc3ncnc(Nc4ccc(OCc5cccc(F)c5)c(Cl)c4)c3s2)C1,5.63%,1.7%,1.79%,9.03%,7.74%,2%,3.91%,2.16%,0.84%,1.93%
